Inconclusive results are not listed. Activity calls are given as the source filed them. Unless noted, the call rests on the fitted dose curve.
Legend:
[1] = Nuclear factor erythroid 2-related factor 2/antioxidant responsive element (Nrf2/ARE) small molecule agonists: qHTS cell viability counter screen in human keratinocytes (AID 1919968; active means well fitted curve in the direction sought with a large enough effect in the repeat runs; an effect the other way counts as inactive or inconclusive; further: nearly all actives have a fitted effect of over 55% in size; further: potency means the concentration at half of the fitted maximal effect)
In short: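 Viability counter-screen: KeratinoSens reporter cells, DMSO-delivered compounds, 23 h at 37 C, CellTiter-Fluor fluorescence.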

[2] = Nuclear factor erythroid 2-related factor 2/antioxidant responsive element (Nrf2/ARE) small molecule agonists: luciferase reporter gene qHTS assay in human keratinocytes (AID 1919969); further: nearly all actives have a fitted effect of over 35% in size; further: potency means the concentration at half of the fitted maximal effect
[3] = G protein-coupled receptor (GPCR) small molecule agonists, calcium flux assay: HEK293 wild type cell line counter screen (AID 1920065)
In short: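 In this agonist-mode screen, ATP is the positive control and DMSO the vehicle. Cells grow 18 h before a 1 h dye incubation at 37 C; signal is taken at Ex/Em 480/540 over 3 min.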

[4] = p53 small molecule agonists, cell-based qHTS assay with human liver microsomes: qHTS cell viability counter screen (AID 1963579); further: nearly all actives have a fitted effect of over 45% in size
In short: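 Viability of p53RE-bla cells is measured as CellTiter-Glo luminescence following a 16 h, 37 C incubation with compound, liver microsomes from human donors and NADPH.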

[5] = p53 small molecule agonists, cell-based qHTS assay with rat liver microsomes: qHTS cell viability counter screen (AID 1963580); further: nearly all actives have a fitted effect of over 45% in size; further: potency means the concentration at half of the fitted maximal effect
In short: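 Viability is assessed in parallel with the p53 reporter read: HCT-116 p53RE-bla cells receive compounds plus rat microsomes and NADPH (0.5 mg/mL final apiece), incubate 16 h at 37 C, and then CellTiter-Glo luminescence is recorded.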

[6] = p53 small molecule agonists, cell-based qHTS assay: qHTS cell viability counter screen (AID 1963581); further: nearly all actives have a fitted effect of over 45% in size
In short: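 Compounds are pinned onto HCT-116 p53RE-bla cells and left 16 h at 37 C. Following the reporter FRET read, ATP is quantified by CellTiter-Glo luminescence after 30 min at room temperature.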

[7] = target: 5-hydroxytryptamine receptor 2A (Homo sapiens) (UniProt P28223); assay: 5-hydroxytryptamine receptor 2A (HTR2A) small molecule agonists, cell-based qHTS assay (AID 1963587); further: nearly all actives have a fitted effect of over 30% in size; further: potency means the concentration at half of the fitted maximal effect
In short: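 CHO cells stably expressing human HTR2A, plated 18 h, loaded with calcium dye 1 h at 37 C. Agonist mode: compounds added and intracellular calcium fluorescence recorded kinetically for 2 min at 1 sec intervals.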

[8] = target: Muscarinic acetylcholine receptor M1 (Homo sapiens) (UniProt P11229); assay: Cholinergic receptor muscarinic 1 (CHRM1) small molecule antagonists, cell-based qHTS assay (AID 1963588); further: nearly all actives have a fitted effect of over 40% in size; further: potency means the concentration at half of the fitted maximal effect
In short: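 CHRM1-CHO calcium-flux assay, antagonist mode. Cells were seeded 18 h, dye-loaded 1 h at 37 C and given compound for 5 min at RT, then acetylcholine was added at 50nM. FDSS fluorescence was read 3 min; 15 concentrations, three runs.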

[9] = target: Muscarinic acetylcholine receptor M1 (Homo sapiens) (UniProt P11229); assay: Cholinergic receptor muscarinic 1 (CHRM1) small molecule agonists, cell-based qHTS assay (AID 1963589); further: nearly all actives have a fitted effect of over 35% in size
In short: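 Stable CHRM1-CHO cells (human receptor) were incubated 18 h, dye-loaded for 1 h at 37 C and exposed to test compounds for agonist activity, with calcium-dependent fluorescence followed kinetically.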

[10] = cAMP Responsive Elements (CRE) small molecule agonists, cell-based qHTS assay (AID 1963590)
In short: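 FRET-based beta-lactamase readout (LiveBLAzer B/G, 2 h RT) quantified CRE activation in HEK 293T CRE-bla cells after 3 h treatment with DMSO-dissolved compounds.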

[11] = cAMP Responsive Elements (CRE) small molecule antagonists, cell-based qHTS assay (AID 1963591; active means well fitted inhibition curve with a large enough effect in the signal ratio in the repeat runs, not every such curve was filed as active; the % refers to the signal ratio)
In short: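 qHTS in CRE-bla HEK 293T cells: compound in DMSO, then 0.25 uM NKH477 (final), 3 h at 37 °C/5% CO2; beta-lactamase FRET read-out after 2 h substrate incubation.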

[12] = target: Beta-2 adrenergic receptor (Homo sapiens) (UniProt P07550); assay: Adrenergic beta2 receptor (ADRB2) small molecule agonists, cell-based qHTS assay (AID 1963593);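 further: CHO cells stably overexpressing human ADRB2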
In short: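 CHO cells stably over-expressing ADRB2 were plated overnight at 37C, then dosed with compounds plus a stimulation mix containing 100uM IBMX and 25uM Ro-20-1724 for 0.5hr at room temperature. cAMP was measured by HTRF competition, 1hr.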

[13] = target: D(2) dopamine receptor (Homo sapiens) (UniProt P14416); assay: Dopamine D2 receptor (DRD2) small molecule agonists, cell-based qHTS assay (AID 1963594); further: nearly all actives have a fitted effect of over 35% in size
In short: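 HEK293 cells stably expressing human DRD2, pre-treated with PDE inhibitor Ro20-1724 (0.1 mM final) and compound 10 min at room temperature, then stimulated with NKH477 (200nM […]) for 30 min. cAMP read by HTRF (665/620 nm).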

[14] = target: KiSS-1 receptor (Homo sapiens) (UniProt Q969F8); assay: Human kisspeptin (KISS1R) small molecule agonists, calcium flux assay in KISS1R-HEK293 cells (AID 1920064; active means well fitted curve in the direction sought with a large enough effect in the repeat runs; an effect the other way counts as inactive or inconclusive)
In short: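 Intracellular calcium mobilization in KISS1R-HEK293 cells was recorded by fluorescence (Ex/Em 480/540) for 3 min following compound addition to cells pre-loaded 1 h with calcium dye.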

[15] = p53 small molecule agonists, cell-based qHTS assay with human liver microsomes (AID 1963577);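 further: p53 response element beta-lactamase reporter cells with liver microsomes plus NADPH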
In short: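 HLM-supplemented p53RE-bla reporter assay: 16 h compound exposure at 37 C, microsomes and NADPH each 0.5 mg/mL final, read by fluorescence intensity.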

[16] = p53 small molecule agonists, cell-based qHTS assay with rat liver microsomes (AID 1963578)
In short: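 Quantitative HTS of the Tox21 10K library: p53RE-bla cells, rat liver microsomes plus NADPH at 0.5 mg/mL final each, 16 h at 37 C, beta-lactamase fluorescence detection.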

[17] = p53 small molecule agonists, cell-based qHTS assay (AID 1963582; active means well fitted activation curve with a large enough effect in the signal ratio in the repeat runs, not every such curve was filed as active; the % refers to the signal ratio)
In short: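 Agonist activity was scored from beta-lactamase FRET fluorescence in p53RE-bla cells treated 16 h at 37 C with compounds in DMSO, substrate incubation being 2 h at room temperature.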

[18] = target: 5-hydroxytryptamine receptor 2A (Homo sapiens) (UniProt P28223); assay: 5-hydroxytryptamine receptor 2A (HTR2A) small molecule antagonists, cell-based qHTS assay (AID 1963586); further: nearly all actives have a fitted effect of over 45% in size
In short: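 Antagonist-mode intracellular calcium assay: DOI (4 nM) added after 5 min compound pre-incubation at room temperature to dye-loaded HTR2A-CHO cells. Fluorescence followed for 3 min, sampled every second.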

[19] = target: D(2) dopamine receptor (Homo sapiens) (UniProt P14416); assay: Dopamine D2 receptor (DRD2) small molecule antagonists, cell-based qHTS assay (AID 1963595; active means well fitted inhibition curve with a large enough effect in the signal ratio in the repeat runs, with a control signal flat; the % refers to the signal ratio; further: potency means the concentration at half of the fitted maximal effect)
In short: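 Readout: HTRF cAMP, cAMP-d2 competing with cellular cAMP for anti-cAMP cryptate, read after 1 h. Cells: DRD2-HEK293. Conditions: 0.1 mM Ro20-1724, 12 nM quinpirole, 200 nM NKH477, 30 min RT.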

[20] = target: Beta-2 adrenergic receptor (Homo sapiens) (UniProt P07550); assay: Adrenergic beta2 receptor (ADRB2) small molecule antagonists, cell-based qHTS assay (AID 1963592); further: nearly all actives have a fitted effect of over 50% in size; further: potency means the concentration at half of the fitted maximal effect
In short: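 Cells (CHO, stable ADRB2 overexpression) incubated 18-20hr at 37C; compounds added from DMSO; agonist mix (1nM isoproterenol, 100uM IBMX, 25uM Ro-20-1724) added; 0.5hr RT; d2-cAMP and anti-cAMP-cryptate added; 1hr RT; 665/615 nm read.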

Measured: Potency

D(2) dopamine receptor (Homo sapiens), sequence (P14416 whole entry, looked up): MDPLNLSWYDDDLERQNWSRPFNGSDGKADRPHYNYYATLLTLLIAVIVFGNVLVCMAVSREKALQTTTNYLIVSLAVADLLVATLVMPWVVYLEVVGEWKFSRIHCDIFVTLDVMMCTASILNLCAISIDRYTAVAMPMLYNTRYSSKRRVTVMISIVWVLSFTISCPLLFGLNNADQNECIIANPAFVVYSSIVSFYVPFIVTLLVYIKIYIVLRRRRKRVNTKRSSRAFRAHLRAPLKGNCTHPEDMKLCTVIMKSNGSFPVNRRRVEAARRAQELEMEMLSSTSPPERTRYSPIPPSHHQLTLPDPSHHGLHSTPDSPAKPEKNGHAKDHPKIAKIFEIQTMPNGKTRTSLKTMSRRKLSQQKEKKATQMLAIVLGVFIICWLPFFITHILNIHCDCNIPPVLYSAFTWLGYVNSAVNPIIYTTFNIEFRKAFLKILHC
Beta-2 adrenergic receptor (Homo sapiens), sequence (P07550 whole entry, looked up): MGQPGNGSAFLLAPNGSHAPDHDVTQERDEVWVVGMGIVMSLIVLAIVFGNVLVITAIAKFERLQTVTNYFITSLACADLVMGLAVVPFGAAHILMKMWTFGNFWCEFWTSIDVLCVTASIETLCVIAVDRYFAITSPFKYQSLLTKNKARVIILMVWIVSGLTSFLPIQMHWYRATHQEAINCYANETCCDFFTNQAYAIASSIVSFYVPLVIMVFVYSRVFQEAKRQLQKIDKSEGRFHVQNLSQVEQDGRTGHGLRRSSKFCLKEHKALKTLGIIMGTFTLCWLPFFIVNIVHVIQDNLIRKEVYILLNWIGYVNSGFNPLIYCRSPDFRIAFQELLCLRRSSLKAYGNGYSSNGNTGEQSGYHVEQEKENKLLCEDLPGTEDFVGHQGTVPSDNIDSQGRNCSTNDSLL
5-hydroxytryptamine receptor 2A (Homo sapiens), sequence (P28223 whole entry, looked up): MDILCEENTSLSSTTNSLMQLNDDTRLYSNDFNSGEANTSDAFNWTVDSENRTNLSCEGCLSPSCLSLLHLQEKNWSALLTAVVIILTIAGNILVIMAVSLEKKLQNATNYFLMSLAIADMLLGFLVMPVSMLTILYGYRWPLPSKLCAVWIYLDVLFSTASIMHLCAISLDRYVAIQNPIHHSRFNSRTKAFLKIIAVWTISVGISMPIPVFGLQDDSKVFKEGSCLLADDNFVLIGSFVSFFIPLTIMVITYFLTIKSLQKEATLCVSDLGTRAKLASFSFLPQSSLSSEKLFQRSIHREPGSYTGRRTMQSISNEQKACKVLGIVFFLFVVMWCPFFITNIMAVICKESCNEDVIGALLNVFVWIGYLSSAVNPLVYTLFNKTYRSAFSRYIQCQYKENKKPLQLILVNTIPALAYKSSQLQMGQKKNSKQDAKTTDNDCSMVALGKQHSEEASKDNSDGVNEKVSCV
Muscarinic acetylcholine receptor M1 (Homo sapiens), sequence (P11229 whole entry, looked up): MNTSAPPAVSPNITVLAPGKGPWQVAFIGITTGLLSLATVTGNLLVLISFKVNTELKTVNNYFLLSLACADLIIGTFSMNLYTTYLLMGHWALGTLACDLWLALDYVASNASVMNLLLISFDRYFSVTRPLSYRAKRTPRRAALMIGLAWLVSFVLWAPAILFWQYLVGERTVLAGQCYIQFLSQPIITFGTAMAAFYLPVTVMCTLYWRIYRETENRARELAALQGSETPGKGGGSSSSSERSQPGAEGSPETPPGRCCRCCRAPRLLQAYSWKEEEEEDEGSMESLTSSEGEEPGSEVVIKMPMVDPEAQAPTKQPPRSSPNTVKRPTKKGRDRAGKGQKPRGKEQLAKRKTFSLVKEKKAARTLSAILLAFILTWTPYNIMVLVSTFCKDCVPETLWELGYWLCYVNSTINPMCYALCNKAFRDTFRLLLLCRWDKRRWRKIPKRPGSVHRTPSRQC
KiSS-1 receptor (Homo sapiens), sequence (Q969F8 whole entry, looked up): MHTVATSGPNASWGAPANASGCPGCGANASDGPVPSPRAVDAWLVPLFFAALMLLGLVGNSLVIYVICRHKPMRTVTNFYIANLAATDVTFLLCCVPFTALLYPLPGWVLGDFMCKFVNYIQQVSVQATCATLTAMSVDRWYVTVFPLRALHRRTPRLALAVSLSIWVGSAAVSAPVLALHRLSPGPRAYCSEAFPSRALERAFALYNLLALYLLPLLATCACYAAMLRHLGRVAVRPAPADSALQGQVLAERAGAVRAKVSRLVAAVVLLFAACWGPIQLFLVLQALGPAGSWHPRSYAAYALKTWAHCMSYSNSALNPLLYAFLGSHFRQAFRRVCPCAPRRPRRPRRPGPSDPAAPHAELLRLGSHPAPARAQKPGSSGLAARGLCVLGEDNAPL

O=C(NN1CCCC1)NS(=O)(=O)c1ccc(Cl)cc1
not listed: [14] | [15] | [16] | [17] | [18] | [19] | [20]
inactive: all other assays above

Cc1cc(C)c(/C=C2\C(=O)Nc3ccccc32)[nH]1
active: [7] 21.3 µM
not listed: [10] | [11] | [12] | [20]
inactive: all other assays above

O=C1CCc2cc(OCCCCc3nnnn3C3CCCCC3)ccc2N1
inactive: [1] | [2] | [4] | [5] | [6] | [20] | [12] | [13]

O=S(=O)(O)c1cc(O)c2ccc(Nc3ccccc3)cc2c1
not listed: [6] | [12] | [14] | [15] | [16] | [17]
inactive: all other assays above

C[C@]12CCC(=O)C=C1[C@@H]1C[C@@H]1[C@H]1[C@@H]3[C@@H]4C[C@@H]4[C@@]4(CCC(=O)O4)[C@@]3(C)CC[C@@H]12
active: [8] 18.3 µM
not listed: [7] | [10] | [11]
inactive: all other assays above

O=C(c1ccc(O)c(O)c1)c1ccc(O)cc1O
inactive: [1] | [2] | [4] | [5] | [6] | [8] | [20]

CCC(CC)CO
not listed: [6] | [14] | [15] | [16] | [17]
inactive: all other assays above

C=COCCOCCOC=C
not listed: [3] | [13] | [14]
inactive: all other assays above

CC(C)(C)c1ccc(OC2CCCCC2O)cc1 (centres undefined)
active: [2] 38.6 µM | [5] 1.62 µM | [7] 43.6 µM
not listed: [9] | [10] | [12] | [17] | [18] | [20]
inactive: all other assays above

CN[C@H]1CC[C@@H](c2ccc(Cl)c(Cl)c2)c2ccc(S(N)(=O)=O)cc21
active: [1] 61.1 µM | [20] 48.6 µM
inactive: [2] | [14] | [3] | [15] | [16] | [4] | [5] | [6] | [18] | [9]

CN(C)[C@@H]1C(=O)C(C(N)=O)=C(O)[C@@]2(O)C(=O)C3=C(O)c4c(O)cccc4C[C@H]3C[C@@H]12
inactive: [1] | [2] | [3] | [5] | [17] | [18] | [9] | [20] | [12] | [13] | [19]

NC(Cc1c[nH]c2ccccc12)C(=O)O (centres undefined)
not listed: [12] | [14] | [15] | [16] | [17] | [18]
inactive: all other assays above

Cc1ccc(S(=O)(=O)C(I)I)cc1
inactive: [15] | [16] | [6] | [18] | [20] | [13]
active: [1] 27.3 µM | [2] 6.11 µM | [7] 54.9 µM | [8] 18.8 µM | [19] 30.6 µM

CC(=O)S[C@@H]1CC2=CC(=O)CC[C@]2(C)[C@H]2CC[C@@]3(C)[C@@H](CC[C@@]34CCC(=O)O4)[C@H]12
inactive: [1] | [14] | [3] | [15] | [16] | [4] | [5] | [6] | [20]
active: [2] 24.3 µM

Cc1cc(O)c(C(C)C)cc1Cl
not listed: [11] | [20]
inactive: all other assays above

CCCc1ncc(C[n+]2ccccc2C)c(N)n1
not listed: [7] | [12] | [19]
inactive: all other assays above

CC(C)(N)C#N
not listed: [6] | [10] | [12] | [14] | [15] | [16] | [17] | [19]
inactive: all other assays above

O=C1NC(=O)c2cc([N+](=O)[O-])ccc21
active: [7] 55.4 µM
not listed: [12] | [17]
inactive: all other assays above

From PubChem BioAssay (Tox21)
